The text below walks through data of article PMC7862700, “An all-to-all approach to the identification of sequence-specific readers for epigenetic DNA modifications on cytosine”.

Assay in all cases: DAPPL (digital affinity profiling via proximity ligation, sequencing); 10 mM Tris-HCl pH 7.5, 50 mM NaCl, 1 mM DTT, 4% glycerol, room temperature, 30 min; GST-TFs on glutathione beads, 16-mer random dsDNA library, 0.1% formaldehyde crosslink after washing; high values mean tight binding
The target in one assay is T1, FLI1 (Homo sapiens, UniProt Q01543 1-452).
T1 sequence: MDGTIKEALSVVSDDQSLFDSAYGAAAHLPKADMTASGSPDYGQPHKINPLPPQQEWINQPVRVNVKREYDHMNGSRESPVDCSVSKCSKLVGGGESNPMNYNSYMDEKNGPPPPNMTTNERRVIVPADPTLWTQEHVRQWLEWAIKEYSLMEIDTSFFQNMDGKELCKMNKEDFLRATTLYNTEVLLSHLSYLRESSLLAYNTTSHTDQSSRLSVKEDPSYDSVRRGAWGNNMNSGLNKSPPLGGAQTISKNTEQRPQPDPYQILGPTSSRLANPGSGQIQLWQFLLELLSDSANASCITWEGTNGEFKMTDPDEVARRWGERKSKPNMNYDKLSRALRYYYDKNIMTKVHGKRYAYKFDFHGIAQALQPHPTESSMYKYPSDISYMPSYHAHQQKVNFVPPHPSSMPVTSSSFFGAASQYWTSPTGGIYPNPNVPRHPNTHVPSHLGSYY
The note with it: protein: recombinant; tags: N-terminal GST; dsDNA, one strand shown. Summed up: (§1)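 Beads coated with glutathione captured GST-fused human transcription factors that had been expressed in yeast, and the factors were then given DNA barcodes and pooled with a tag-only sample. The pools were incubated with 200 nmole of a random double-stranded 16-mer DNA library in Tris/NaCl/DTT/glycerol buffer for 30 min at room temperature, washed, crosslinked with 0.1% formaldehyde and proximity-ligated with BsaI/T4 ligase at 37 °C for 1 h. PCR amplification and Illumina NextSeq500 sequencing came last. Binding signal is each hexamer's read frequency for a factor divided by its frequency for the tag-only sample.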

Another assay addresses T2, ELK1 (Homo sapiens, UniProt P19419 1-428).
T2 sequence: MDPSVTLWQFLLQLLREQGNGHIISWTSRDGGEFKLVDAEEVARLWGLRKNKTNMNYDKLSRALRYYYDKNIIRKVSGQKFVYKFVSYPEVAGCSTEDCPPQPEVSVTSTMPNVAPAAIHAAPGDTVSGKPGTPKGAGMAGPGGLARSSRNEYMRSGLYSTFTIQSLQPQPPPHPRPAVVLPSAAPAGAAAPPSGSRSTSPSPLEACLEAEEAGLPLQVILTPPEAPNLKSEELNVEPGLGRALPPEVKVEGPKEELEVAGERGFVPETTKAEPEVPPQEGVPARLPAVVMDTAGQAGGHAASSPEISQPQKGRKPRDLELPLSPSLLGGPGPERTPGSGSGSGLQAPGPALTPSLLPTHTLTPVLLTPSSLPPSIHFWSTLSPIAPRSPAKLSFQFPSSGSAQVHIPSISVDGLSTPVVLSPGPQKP
The note with it: protein: recombinant; tags: N-terminal GST; dsDNA, one strand shown. The procedure, abridged:
as §1

The target in another assay is T3, GABPA (Homo sapiens, UniProt Q06546 1-454).
T3 sequence: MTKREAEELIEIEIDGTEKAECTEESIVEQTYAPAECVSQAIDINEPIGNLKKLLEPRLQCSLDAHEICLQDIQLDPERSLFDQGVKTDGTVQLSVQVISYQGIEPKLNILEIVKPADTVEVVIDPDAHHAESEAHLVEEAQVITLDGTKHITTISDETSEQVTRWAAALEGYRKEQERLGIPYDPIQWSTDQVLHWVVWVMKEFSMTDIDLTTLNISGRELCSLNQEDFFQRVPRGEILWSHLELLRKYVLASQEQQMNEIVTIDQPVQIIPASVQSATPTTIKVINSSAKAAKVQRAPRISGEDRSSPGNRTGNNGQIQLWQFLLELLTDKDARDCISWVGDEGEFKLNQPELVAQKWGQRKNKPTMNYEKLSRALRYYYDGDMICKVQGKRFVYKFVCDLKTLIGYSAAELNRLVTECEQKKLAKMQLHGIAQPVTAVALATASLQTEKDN
The note with it: protein: recombinant; tags: N-terminal GST; dsDNA, one strand shown. Summed up:
as §1

A further assay concerns the target T4, ERG (Homo sapiens, UniProt P11308 1-479).
T4 sequence: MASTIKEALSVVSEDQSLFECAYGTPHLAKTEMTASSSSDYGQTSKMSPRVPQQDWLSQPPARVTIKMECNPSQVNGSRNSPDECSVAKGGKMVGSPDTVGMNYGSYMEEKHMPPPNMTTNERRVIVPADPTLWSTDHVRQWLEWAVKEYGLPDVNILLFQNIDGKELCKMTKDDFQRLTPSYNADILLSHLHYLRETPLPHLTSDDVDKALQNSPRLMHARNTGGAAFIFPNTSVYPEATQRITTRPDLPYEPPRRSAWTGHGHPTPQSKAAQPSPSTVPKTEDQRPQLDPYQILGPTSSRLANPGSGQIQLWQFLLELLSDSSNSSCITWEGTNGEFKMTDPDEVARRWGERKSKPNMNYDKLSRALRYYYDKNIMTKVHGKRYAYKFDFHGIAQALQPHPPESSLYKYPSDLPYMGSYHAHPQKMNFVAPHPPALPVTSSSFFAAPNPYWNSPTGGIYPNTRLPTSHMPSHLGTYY
The note with it: protein: recombinant; tags: N-terminal GST; dsDNA, one strand shown. Summed up:
as §1

For the next assay, the target named is ELF1 (Homo sapiens, UniProt P32519 1-619). The note with it: protein: recombinant; tags: N-terminal GST; dsDNA, one strand shown. The procedure, abridged:
as §1

In another assay the target is T5, EHF (Homo sapiens, UniProt Q9NZC4 1-300).
T5 sequence: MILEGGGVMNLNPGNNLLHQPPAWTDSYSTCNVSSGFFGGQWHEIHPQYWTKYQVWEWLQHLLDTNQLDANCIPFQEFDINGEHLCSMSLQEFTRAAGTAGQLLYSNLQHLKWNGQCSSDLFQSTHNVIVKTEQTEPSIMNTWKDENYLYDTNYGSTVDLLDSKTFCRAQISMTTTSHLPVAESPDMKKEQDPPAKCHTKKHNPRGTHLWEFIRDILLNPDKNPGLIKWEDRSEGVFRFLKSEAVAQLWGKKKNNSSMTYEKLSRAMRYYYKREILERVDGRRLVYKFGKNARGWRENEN
The note with it: protein: recombinant; tags: N-terminal GST; dsDNA, one strand shown. Summed up:
as §1

A further assay concerns the target SPI1 (Homo sapiens, UniProt P17947 1-270). The note with it: protein: recombinant; tags: N-terminal GST; dsDNA, one strand shown. Summed up: as §1
For another assay, the target named is SPIB (Homo sapiens, UniProt Q01892 1-262). The note with it: protein: recombinant; tags: N-terminal GST; dsDNA, one strand shown. The procedure, abridged:
as §1

The target in the next assay is T6, ELK3 (Homo sapiens, UniProt P41970 1-407).
T6 sequence: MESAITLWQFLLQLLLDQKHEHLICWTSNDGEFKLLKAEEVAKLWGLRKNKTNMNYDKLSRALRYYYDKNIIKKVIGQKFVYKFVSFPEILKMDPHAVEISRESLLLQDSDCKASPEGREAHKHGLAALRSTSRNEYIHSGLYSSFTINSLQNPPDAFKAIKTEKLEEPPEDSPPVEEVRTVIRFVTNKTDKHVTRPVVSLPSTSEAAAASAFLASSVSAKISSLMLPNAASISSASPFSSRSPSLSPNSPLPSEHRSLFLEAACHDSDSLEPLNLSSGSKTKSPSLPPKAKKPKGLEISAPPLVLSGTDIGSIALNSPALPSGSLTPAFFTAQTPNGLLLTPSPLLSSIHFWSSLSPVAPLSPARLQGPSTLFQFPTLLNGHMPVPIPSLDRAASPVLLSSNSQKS
The note with it: protein: recombinant; tags: N-terminal GST; dsDNA, one strand shown. Summed up: as §1

For another assay, the target named is T7, FEV (Homo sapiens, UniProt Q99581 1-238).
T7 sequence: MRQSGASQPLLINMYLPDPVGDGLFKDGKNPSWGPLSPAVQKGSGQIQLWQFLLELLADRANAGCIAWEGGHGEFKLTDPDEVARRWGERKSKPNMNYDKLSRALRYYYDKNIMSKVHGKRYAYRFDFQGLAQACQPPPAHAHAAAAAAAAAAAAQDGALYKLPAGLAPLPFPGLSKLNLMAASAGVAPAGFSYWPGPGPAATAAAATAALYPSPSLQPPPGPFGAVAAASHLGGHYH
The note with it: protein: recombinant; tags: N-terminal GST; dsDNA, one strand shown. Summed up: as §1

For the next assay, the target named is ETV5 (Homo sapiens, UniProt P41161 1-510). The note with it: protein: recombinant; tags: N-terminal GST; dsDNA, one strand shown. The procedure, abridged:
as §1

Another assay has as its target HSF1 (Homo sapiens, UniProt Q00613 1-529). The note with it: protein: recombinant; tags: N-terminal GST; chain copies: 3; dsDNA, one strand shown. Summed up: as §1
Another assay deals with T8, SPIC (Homo sapiens, UniProt Q8N5J4 1-248).
T8 sequence: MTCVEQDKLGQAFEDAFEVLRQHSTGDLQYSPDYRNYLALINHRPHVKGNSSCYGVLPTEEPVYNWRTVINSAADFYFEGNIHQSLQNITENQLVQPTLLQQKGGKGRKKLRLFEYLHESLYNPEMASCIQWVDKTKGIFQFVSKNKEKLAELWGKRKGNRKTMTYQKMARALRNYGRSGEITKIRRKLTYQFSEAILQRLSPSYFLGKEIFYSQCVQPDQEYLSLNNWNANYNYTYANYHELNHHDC
The note with it: protein: recombinant; tags: N-terminal GST; dsDNA, one strand shown. Summed up:
as §1

Another assay deals with ELF4 (Homo sapiens, UniProt Q99607 1-663). The note with it: protein: recombinant; tags: N-terminal GST; dsDNA, one strand shown. Summed up:
as §1

The target in another assay is T9, ELK4 (Homo sapiens, UniProt P28324-2 1-405).
T9 sequence: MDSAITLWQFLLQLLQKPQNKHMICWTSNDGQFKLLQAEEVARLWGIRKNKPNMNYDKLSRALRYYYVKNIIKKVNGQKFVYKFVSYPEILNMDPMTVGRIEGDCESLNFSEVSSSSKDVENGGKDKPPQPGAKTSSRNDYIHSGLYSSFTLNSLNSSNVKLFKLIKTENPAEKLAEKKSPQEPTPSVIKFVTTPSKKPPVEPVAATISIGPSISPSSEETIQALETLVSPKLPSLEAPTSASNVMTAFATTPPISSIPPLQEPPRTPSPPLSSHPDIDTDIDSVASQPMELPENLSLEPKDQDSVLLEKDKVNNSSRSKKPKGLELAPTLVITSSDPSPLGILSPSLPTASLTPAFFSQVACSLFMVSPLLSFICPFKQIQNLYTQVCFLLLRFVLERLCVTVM
The note with it: protein: recombinant; tags: N-terminal GST; dsDNA, one strand shown. Summed up:
as §1

The next assay addresses T10, ETV2 (Homo sapiens, UniProt O00321 1-342).
T10 sequence: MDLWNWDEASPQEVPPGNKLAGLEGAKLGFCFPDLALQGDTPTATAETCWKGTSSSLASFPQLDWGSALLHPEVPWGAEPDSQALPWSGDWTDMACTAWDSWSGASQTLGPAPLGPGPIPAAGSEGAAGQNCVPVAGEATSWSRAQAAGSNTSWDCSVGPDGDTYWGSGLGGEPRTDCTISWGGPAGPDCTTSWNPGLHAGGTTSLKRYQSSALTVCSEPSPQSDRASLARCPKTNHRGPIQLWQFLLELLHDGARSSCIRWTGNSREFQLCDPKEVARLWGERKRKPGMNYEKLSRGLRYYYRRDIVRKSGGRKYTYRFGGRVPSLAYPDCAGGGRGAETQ
The note with it: protein: recombinant; tags: N-terminal GST; dsDNA, one strand shown. The procedure, abridged: as §1

The target in the next assay is T11, ELF3 (Homo sapiens, UniProt P78545 1-371).
T11 sequence: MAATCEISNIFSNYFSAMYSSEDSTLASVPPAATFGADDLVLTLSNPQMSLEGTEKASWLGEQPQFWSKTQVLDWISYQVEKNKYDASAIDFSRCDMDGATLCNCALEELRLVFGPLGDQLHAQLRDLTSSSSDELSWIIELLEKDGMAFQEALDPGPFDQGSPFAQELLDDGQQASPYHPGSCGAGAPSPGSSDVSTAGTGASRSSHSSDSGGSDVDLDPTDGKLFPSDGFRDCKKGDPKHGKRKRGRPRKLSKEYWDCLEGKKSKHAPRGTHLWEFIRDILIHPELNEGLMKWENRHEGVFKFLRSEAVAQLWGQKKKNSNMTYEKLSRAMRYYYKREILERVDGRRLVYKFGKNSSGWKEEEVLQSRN
The note with it: protein: recombinant; tags: N-terminal GST; dsDNA, one strand shown. The procedure, abridged:
as §1

A further assay deals with CRX (Homo sapiens, UniProt O43186 1-299). The note with it: protein: recombinant; tags: N-terminal GST; dsDNA, one strand shown. Summed up:
as §1

Another assay has as its target ETV1 (Homo sapiens, UniProt P50549 1-477). The note with it: protein: recombinant; tags: N-terminal GST; dsDNA, one strand shown. The procedure, abridged: as §1

Sequence of ETV1 (P50549 whole entry): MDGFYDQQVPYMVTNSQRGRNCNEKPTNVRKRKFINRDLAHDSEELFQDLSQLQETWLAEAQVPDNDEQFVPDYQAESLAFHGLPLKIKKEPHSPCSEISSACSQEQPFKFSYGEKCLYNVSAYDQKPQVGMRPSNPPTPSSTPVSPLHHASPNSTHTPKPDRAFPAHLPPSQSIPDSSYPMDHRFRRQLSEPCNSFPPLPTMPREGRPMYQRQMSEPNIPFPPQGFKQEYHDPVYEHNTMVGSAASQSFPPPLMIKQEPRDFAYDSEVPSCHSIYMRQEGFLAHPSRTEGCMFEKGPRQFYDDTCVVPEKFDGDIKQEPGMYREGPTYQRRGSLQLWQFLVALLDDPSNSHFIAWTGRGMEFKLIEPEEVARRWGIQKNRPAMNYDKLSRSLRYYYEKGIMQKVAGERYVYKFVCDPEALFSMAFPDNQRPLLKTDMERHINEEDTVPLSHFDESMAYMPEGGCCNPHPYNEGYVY
Sequence of CRX (O43186 whole entry): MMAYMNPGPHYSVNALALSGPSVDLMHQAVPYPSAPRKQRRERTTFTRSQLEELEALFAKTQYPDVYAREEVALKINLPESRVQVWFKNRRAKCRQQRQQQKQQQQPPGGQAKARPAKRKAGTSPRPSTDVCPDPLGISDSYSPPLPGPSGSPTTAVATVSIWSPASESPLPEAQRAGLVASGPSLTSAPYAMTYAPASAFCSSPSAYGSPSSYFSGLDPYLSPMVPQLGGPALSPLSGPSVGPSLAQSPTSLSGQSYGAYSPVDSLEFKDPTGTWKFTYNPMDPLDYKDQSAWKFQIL
Sequence of ELF4 (Q99607 whole entry): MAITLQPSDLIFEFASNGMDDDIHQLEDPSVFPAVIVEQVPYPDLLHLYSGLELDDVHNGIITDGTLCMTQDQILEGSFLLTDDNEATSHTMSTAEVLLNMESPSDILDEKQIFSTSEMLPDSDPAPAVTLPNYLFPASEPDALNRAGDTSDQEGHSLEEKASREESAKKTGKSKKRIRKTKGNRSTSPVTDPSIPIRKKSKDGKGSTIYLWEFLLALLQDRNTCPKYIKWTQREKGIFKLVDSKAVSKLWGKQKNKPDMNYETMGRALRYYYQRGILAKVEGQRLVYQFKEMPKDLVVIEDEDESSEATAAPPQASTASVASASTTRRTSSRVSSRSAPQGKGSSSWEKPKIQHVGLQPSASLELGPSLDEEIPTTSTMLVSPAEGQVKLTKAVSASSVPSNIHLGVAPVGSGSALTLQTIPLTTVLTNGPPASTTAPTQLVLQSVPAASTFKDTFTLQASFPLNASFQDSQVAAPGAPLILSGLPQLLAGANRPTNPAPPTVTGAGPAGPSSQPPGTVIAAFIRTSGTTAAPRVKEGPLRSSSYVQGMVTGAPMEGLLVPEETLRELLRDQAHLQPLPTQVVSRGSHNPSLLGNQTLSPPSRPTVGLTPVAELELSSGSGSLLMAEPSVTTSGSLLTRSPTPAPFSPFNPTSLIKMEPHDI
Sequence of ELF1 (P32519 whole entry): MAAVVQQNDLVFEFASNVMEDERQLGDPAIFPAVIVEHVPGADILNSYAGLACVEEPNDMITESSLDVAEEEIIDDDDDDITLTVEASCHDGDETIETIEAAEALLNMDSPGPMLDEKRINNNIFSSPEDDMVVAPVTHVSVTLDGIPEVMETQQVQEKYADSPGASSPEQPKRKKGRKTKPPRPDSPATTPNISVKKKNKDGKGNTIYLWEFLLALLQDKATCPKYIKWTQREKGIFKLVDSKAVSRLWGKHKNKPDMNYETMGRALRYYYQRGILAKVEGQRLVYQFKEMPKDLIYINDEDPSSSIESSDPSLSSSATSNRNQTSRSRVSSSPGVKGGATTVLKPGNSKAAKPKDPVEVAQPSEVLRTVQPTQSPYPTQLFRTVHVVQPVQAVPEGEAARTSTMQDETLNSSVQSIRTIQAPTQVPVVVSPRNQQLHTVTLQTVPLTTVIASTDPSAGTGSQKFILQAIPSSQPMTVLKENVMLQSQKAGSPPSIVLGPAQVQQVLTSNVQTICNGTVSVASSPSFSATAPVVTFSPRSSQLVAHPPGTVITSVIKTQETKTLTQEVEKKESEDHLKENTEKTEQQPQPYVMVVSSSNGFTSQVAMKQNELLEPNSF
Sequence of SPIB (Q01892 whole entry): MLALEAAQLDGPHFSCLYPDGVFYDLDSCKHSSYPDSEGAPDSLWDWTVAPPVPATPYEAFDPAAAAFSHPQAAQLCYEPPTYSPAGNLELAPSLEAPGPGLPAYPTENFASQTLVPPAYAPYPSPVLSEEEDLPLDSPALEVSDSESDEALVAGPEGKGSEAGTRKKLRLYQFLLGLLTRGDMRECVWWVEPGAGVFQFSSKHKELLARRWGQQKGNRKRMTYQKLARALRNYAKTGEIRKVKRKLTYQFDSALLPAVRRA
Sequence of HSF1 (Q00613 whole entry): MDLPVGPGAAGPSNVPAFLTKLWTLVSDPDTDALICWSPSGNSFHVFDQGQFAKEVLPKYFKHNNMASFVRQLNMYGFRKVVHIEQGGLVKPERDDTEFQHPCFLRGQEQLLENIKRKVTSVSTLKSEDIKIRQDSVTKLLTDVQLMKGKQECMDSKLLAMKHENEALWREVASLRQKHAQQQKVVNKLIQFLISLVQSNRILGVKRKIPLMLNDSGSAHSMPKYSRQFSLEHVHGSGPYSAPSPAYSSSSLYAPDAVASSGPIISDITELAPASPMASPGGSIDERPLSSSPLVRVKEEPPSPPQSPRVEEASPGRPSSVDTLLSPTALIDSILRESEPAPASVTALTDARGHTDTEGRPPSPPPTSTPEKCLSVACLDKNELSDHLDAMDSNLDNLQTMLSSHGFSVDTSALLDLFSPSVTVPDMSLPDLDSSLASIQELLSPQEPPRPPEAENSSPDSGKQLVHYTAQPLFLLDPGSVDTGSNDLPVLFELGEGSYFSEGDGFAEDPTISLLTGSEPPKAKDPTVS
Sequence of ETV5 (P41161 whole entry): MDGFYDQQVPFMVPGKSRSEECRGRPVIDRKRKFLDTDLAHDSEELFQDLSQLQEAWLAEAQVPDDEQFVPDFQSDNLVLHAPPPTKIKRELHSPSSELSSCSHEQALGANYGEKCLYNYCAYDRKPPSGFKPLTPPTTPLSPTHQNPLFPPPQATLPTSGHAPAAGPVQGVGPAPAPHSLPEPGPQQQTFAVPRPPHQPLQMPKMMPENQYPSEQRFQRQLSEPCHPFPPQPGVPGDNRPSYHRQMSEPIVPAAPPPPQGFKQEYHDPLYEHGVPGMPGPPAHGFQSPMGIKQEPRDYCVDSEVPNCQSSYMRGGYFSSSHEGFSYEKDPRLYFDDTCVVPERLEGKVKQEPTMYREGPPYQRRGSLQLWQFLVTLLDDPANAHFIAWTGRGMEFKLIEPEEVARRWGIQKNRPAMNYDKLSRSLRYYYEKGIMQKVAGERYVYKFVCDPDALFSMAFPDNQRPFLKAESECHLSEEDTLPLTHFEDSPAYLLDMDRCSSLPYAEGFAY

Take TATTTC: the binding signal with FLI1 is 2.04 fold enrichment (6-mer frequency, TF over GST control); with ELK1 it was 2.09 fold enrichment (6-mer frequency, TF over GST control); with GABPA it was 2.06 fold enrichment (6-mer frequency, TF over GST control); in the assay with ERG it was 2.32 fold enrichment (6-mer frequency, TF over GST control); with ELF1, 2.06 fold enrichment (6-mer frequency, TF over GST control); with EHF it was 2.21 fold enrichment (6-mer frequency, TF over GST control). The binding signal in the assay with SPI1 is 2.02 fold enrichment (6-mer frequency, TF over GST control); with SPIB, 2.19 fold enrichment (6-mer frequency, TF over GST control); in the assay with ELK3, 2.21 fold enrichment (6-mer frequency, TF over GST control); with FEV, 2.32 fold enrichment (6-mer frequency, TF over GST control); with ETV5, 2.13 fold enrichment (6-mer frequency, TF over GST control); with HSF1, 1.69 fold enrichment (6-mer frequency, TF over GST control). In addition, the binding signal with SPIC is 2.38 fold enrichment (6-mer frequency, TF over GST control); with ELF4, 2.01 fold enrichment (6-mer frequency, TF over GST control); in the assay with ELK4, 2.24 fold enrichment (6-mer frequency, TF over GST control); with ETV2 it was 2.11 fold enrichment (6-mer frequency, TF over GST control); with ELF3, 2.09 fold enrichment (6-mer frequency, TF over GST control); with CRX, 1.64 fold enrichment (6-mer frequency, TF over GST control). In addition, in the assay with ETV1, the binding signal is 2.14 fold enrichment (6-mer frequency, TF over GST control).
